An excerpt weighted towards active compounds, which were near 7.9% of everything screened.
HCMV antiviral: qHTS Assay for inhibitors of the human cytomegalovirus (HCMV). hit rate 4.5% among 410,000. AID 1259415, 2018. HFF cells, HCMV-luciferase reporter, 72 h; active compounds read low. activity change, negative = inhibition, % at 57.5 µM; in the data active means activity change below about -60%; inconclusive means no clear call, values can overlap the other calls; inactive means above about -39%
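Human foreskin fibroblasts infected with luciferase-reporter HCMV at MOI 1 PFU/cell, compounds at two doses. Luciferase measured 72 h post infection; normalized to buffer-only basal and Salinomycin (10uM) controls.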
FMDV antiviral: High Throughput Screening for Foot and Mouth Disease Virus Antivirals; FMDV antiviral cell-based qHTS; Potency, µM (titrated, usually from 57.9 µM), hits mostly inhibitors; hit rate 1.2% among 410,000; calls by dose curve; tested in HEK293T cells; further: read-out not given here; nearly all actives have a fitted effect of over 45% in size
LASV entry inh: qHTS for Inhibitors of binding or entry into cells for Lassa Virus; Lassa virus pseudotype entry inhibition, cell reporter; Potency, µM (top dose mostly 37.9 µM), actives largely listed as inhibitors; hit rate 1.2% among 300,000; AID 540256, 2011; calls by dose curve; tested in HEK293 cells; further: nearly all actives have a fitted effect of over 50% in size
HCV inh: qHTS Assay for Inhibitors of Hepatitis C Virus (HCV); hit rate 3.4% among 340,000; Potency, µM (highest dose often 41.8 µM), hits mostly inhibitors; Huh7.5.1 HCVcc-Cre infection, luciferase reporter, 44 h; active means well fitted inhibition curve with a large enough effect; inconclusive means small, poorly fitted or top-dose-only effect, or another doubt; inactive means no such curve, though single readings can be large or run the other way
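Reporter virus HCVcc-Cre (~0.5 moi) infects cells exposed to compound; seeding density 1,000 cells/well with 4 h settling beforehand. Luminescence, 15 sec read, taken 44 h post-infection following a 15 min RT substrate incubation.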
MARV entry inh: qHTS for inhibitors of binding or entry into cells for Marburg Virus; Marburg virus pseudotyped entry inhibition, cell reporter; Potency, µM (series often up to 37.8 µM), usual class: inhibitors; hit rate 1.8% among 300,000; AID 540276, 2011; calls by dose curve; tested in HEK293 cells
A number is an active result; . = inactive; ? = inconclusive; / = not tested or not shown; ! = not active in a repeat; [ ] = another dose, or the depositor's remark.

SMILES	HCMV antiviral	FMDV antiviral	LASV entry inh	HCV inh	MARV entry inh
COc1ccc(NC(=O)c2cc(OC)c(OC)c(OC)c2)cc1S(=O)(=O)N1CCCCC1	.	?	?	?	.
COc1ccc(-c2cccc(-c3cc(=O)oc4cc(OC)cc(OC)c34)c2)cc1	-73.2	.	/	?	/
CC[n+]1c(/C=C/C=C/N(C(C)=O)c2ccccc2)sc2ccccc21	?	?	.	?	?
Oc1ccc(Cl)cc1Cc1cc(Cl)ccc1O	-89	?	?	?	?
COc1ccc2[nH]c3c(c2c1)CCN1C(=O)C(CC(=O)NCc2ccco2)C[C@H](C(=O)N2CCCCC2)[C@@]31CCc1ccccc1 (stereo not given in full)	.	.	/	0.56µM	.
COc1ccccc1CNC(=O)CSC1=NCCS1	-61.3	.	.	.	.
COc1cc(C(=O)NCC(c2cccs2)N2CCOCC2)cc(Br)c1OCc1ccccc1 (stereo not given)	.	.	/	10µM	/
CC1C=C2OC(N)=C(C#N)C(c3ccncc3)C2C(=O)N1CCN(C)C (stereo not given)	/	/	/	/	.
CC(C)(C)c1ccc(/C=C/C(=O)Nc2ccc3c(c2)OCCO3)cc1	/	/	6.5µM	/	.
C/[N+]([O-])=C\c1cccc(OCCN2CCN(c3ncc(C(F)(F)F)cc3Cl)CC2)c1	-74	?	.	25µM	?
Cc1ccc(-c2c[nH]c(=S)n2-c2ccccc2F)cc1	-64.5	.	?	.	.
COc1ccc(CN2CCN(Cc3nc4ccccc4s3)CC2CCO)c(C)c1C (stereo not given)	.	?	/	6.3µM	/
COCCCNC(=O)c1ccc(-n2c(-c3ccccc3)cc3c2CCC(C)C3)cc1 (stereo not given)	?	.	?	/	/
COc1ccc(OC)c(C(=O)c2coc3ccc(OC(C)=O)cc23)c1	.	.	11µM	.	?
Cc1cccc(NC(=O)C2CCCN(S(=O)(=O)c3cccc4nonc34)C2)c1C (stereo not given)	.	.	.	/	.
O=C(O)c1cccc2c1C(=O)c1cc([N+](=O)[O-])cc([N+](=O)[O-])c1-2	.	.	/	/	/
COc1ccc(C(=O)N(Cc2ccco2)Cc2cccs2)c(O)c1	.	.	.	.	.
Cc1cc2oc(=O)cc(CN3CCN(C/C=C/c4ccccc4)CC3)c2cc1O	.	/	/	/	.
Cc1ccc2cc(CN(Cc3ccc4c(c3)OCO4)Cc3nnnn3Cc3ccco3)c(=O)[nH]c2c1	?	.	?	15.8µM!	?
CN(C(=S)NC(=O)Cc1ccccc1)c1ccccc1	-66.6	.	.	.	.
COc1cccc(C(=O)N/N=C/c2ccc(Oc3ccc([N+](=O)[O-])cn3)c(OC)c2)c1	.	.	.	10µM	?
COc1cccc(C(=O)NC2CC3CCCC(C2)N3CC(=O)Nc2ccccc2C(F)(F)F)c1 (stereo not given)	?	.	?	6.3µM	11µM
Cc1ccccc1-n1c(C)cc(/C=C(\C#N)C(=O)NCC2CCCO2)c1C (stereo not given)	?	.	14.6µM	.	.
Cn1c(-c2ccc(-c3ccccc3)cc2)c[nH]c1=S	?	.	?	5.01µM	?
Cc1ccc(Sc2cc(C(=O)NCCN(C)C)c3ccccc3n2)cc1	.	.	/	.	/
SMILES	HCMV antiviral	FMDV antiviral	LASV entry inh	HCV inh	MARV entry inh
Cc1ccc2c(c1)c(=O)c1ccccc1n2CCCC(=O)Nc1ccc(F)cc1F	.	.	.	/	/
CC(=O)Nc1ccc(S(=O)(=O)Oc2cccc(N3C(=O)C4CCCCC4C3=O)c2)cc1 (stereo not given)	.	18µM	.	.	?
Oc1ccc(-c2csc(Nc3ncccn3)n2)cc1O	.	.	?	11µM	?
CCS(=O)(=O)c1nc(S(=O)(=O)c2ccc(Cl)cc2)c(N2CCN(C)CC2)s1	-77	.	/	.	/
COc1cc(CN2CC(=O)N(c3ccccc3Cl)C2=S)cc(OC)c1OC	.	32µM	?	?	?
CCOc1ccc(NC(=O)/C=C\C(=O)N(c2ccc(C(C)C)cc2)C(C(=O)NCc2ccco2)c2ccc(F)cc2)cc1 (stereo not given)	-61	.	.	/	/
O=C1N[C@@H](Cc2c[nH]c3ccccc23)C(=O)N[C@H]1Cc1c[nH]c2ccccc12	/	.	/	/	/
COc1ccc(C2C(=O)N(C3CCCCCC3)CC(=O)N2CCC2=CCCCC2)cc1 (stereo not given)	.	.	.	/	/
Cc1ccc(C(=O)NCCc2nnc3n2CCN(Cc2ccnc4ccccc24)CC3)c(C)c1	/	.	/	/	/

Compound activity as filed in PubChem.
